Experimental data: PubChem BioAssay AID2284351 (EPA ToxCast)
Calls of active or inactive are those of the source. Rule for the calls: active = hit-call score of the fitted dose curve at least 0.9, where 1 is the maximum; inactive = score below 0.9.

target: Peroxisome proliferator-activated receptor gamma (Homo sapiens) (UniProt P37231); assay: ATG_hPPARg_EcoTox2: Attagene TRANS-FACTORIAL EcoTox-2 HepG2 Assay for human Peroxisome Proliferator-activated Receptor gamma (PPARg)
Method: ATG_EcoTox2 is a cell-based, multiplexed assay created by modifying the existing Attagene TRANS-FACTORIAL system to include a panel of nuclear receptors from some or all the following species: human (Homo sapiens), african clawed frog (Xenopus laevis), rainbow trout (Oncorhynchus mykiss), japanese medaka (Oryzias latipes), and zebrafish (Danio rerio). The ECOTOX2-FACTORIAL format uses HepG2, a human liver cell line, with measurements taken at 24 hours after chemical dosing in a 24-well plate. ATG_hPPARg_EcoTox2 is one of 29 assay components calculated in the ATG_EcoTox2 assay. It is designed to make measurements of mRNA induction, a form of inducible reporter, as detected with fluorescence intensity signals by Reverse transcription polymerase chain reaction (RT-PCR) and Capillary electrophoresis technology.The assay endpoint ATG_hPPARg_EcoTox2 was analyzed in the positive analysis fitting direction relative to DMSO as the negative control and baseline of activity. Using a type of inducible reporter, measures of mRNA for gain-of-signal activity can be used to understand the reporter gene at the transcription factor-level as they relate to the gene PPARg. Furthermore, this assay endpoint can be referred to as a primary readout, because this assay has produced multiple assay endpoints where this one serves a reporter gene function. To generalize the intended target to other relatable targets, this assay endpoint is annotated to the nuclear receptor intended target family, where the subfamily is non-steroidal.
Human liver HepG2 cells are transiently transfected with multiple reporter transcription units (MRTUs) in 6-well plates using FuGene 6 reagent (Roche; 3 ml FuGene/1 mg DNA). The MRTU constructs are regulated by a cis-regulating element (promoter). Each RTU expresses a GAL4-UAS that regulates the transcription of a nearby target reporter gene sequence. A major difference between the CIS and TRANS system is that in CIS activities of endogenous TFs are measured, whereas the TRANS assay evaluates changes in activities of exogenous, chimeric NR-Gal4 proteins. […] At the end of 24 hour incubation, total RNA was isolated using TriZol reagent (Invitrogen). The isolated RNA is then reverse-transcribed using oligo(dT) primer and Mo-MLV reverse transcriptase (Invitrogen) with DNAse I (Ambion) treatment for 30 min. The one-tenth of the produced cDNA was amplified by PCR using Taq DNA polymerase (Invitrogen) and two reporter sequence-specific primers. […] The fragments were purified using Qiaquick PCR columns (Qiagen), analyzed on an ABI 3130xL genetic analyzer (Applied Biosystems) with peak positions identified by using a set of X-rhodamine (ROX)-labeled MapMarker1000 molecular weight standards (BioVentures). […]

Chain of Peroxisome proliferator-activated receptor gamma (Homo sapiens) (P37231 whole entry, looked up): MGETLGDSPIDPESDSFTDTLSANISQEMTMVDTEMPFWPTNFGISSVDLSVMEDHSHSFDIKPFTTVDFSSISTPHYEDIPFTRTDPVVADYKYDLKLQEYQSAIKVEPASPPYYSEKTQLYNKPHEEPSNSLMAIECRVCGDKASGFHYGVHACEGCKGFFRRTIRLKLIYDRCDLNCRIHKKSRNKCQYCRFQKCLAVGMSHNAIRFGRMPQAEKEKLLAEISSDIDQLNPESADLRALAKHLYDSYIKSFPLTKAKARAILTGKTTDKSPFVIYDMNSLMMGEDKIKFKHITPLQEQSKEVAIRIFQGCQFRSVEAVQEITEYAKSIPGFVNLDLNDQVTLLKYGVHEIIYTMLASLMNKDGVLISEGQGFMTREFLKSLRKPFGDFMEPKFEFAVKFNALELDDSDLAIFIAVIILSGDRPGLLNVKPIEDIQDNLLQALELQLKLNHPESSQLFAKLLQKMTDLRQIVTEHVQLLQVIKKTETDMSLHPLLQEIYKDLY

| Structure (SMILES) | AC50 |
| --- | --- |
| O=P(Oc1ccccc1)(Oc1ccccc1)Oc1ccccc1 | 5.76 µM (active) |
| [Cl][Sn]([c]1ccccc1)([c]1ccccc1)[c]1ccccc1 | 0.0461 µM (active) |
| CCCCOCN(C(=O)CCl)c1c(CC)cccc1CC | 1.53 µM (active) |
| O=S(=O)(O)C(F)(F)C(F)(F)C(F)(F)C(F)(F)C(F)(F)C(F)(F)F | 42.7 µM (active) |
